# Measurements as given in PubChem BioAssay (Tox21).
# “And” between values parts separate entries of the source, which are not always exact repeats. Identical values can stand only once. Results filed as inconclusive are left out. Entries that show only a call come without a potency. A structure can be active in one record and inactive in another. The source made the active and inactive calls. Calls come from the whole dose curve; as a rule, active = well fitted curve in the direction sought with a large enough effect in the repeat runs; inconclusive = weak or mixed curves; inactive = no such curve, though single readings can be large; an effect the other way counts as inactive or inconclusive.
# Assays:
# [1] = qHTS RealTime-Glo MT Cell Viability Assay in HepG2 cells - 40 hour (AID 1224870); note: nearly all actives have a fitted effect of over 50% in size
# In short: (§1)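 HepG2 cells (600/well) mixed with RealTime-Glo MT reagent, settled 5 h at 37 C/5% CO2 before compound addition. Nonlytic NanoLuc luminescence from viable-cell prosubstrate reduction read repeatedly during 40 h treatment at 37 C.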
# [2] = A CellTox Green Cytotoxicity Assay to monitor cytotoxicity in HEK293 cells - 40 hour (AID 1224871); note: nearly all actives have a fitted effect of over 45% in size; note: potency is the fitted concentration of half-maximal effect
# In short: (§2)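 HEK293 cells, 600/well, were preincubated 5 hours and then exposed to compounds at 37 C for up to 40 hours. A cell-impermeant cyanine dye staining dead-cell DNA was read by fluorescence at 0, 8, 16, 24, 32 and 40 h time points.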
# [3] = qHTS RealTime-Glo MT Cell Viability Assay in HEK293 cells - 16 hour (AID 1224872); note: nearly all actives have a fitted effect of over 50% in size; note: potency is the fitted concentration of half-maximal effect
# In short: (§3)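 Viability tracked continuously by luminescence as live cells reduce a prosubstrate for NanoLuc; HEK293 cells preincubated 5 h, compound-treated at 37 C, and read at 0, 8, 16, 24, 32 and 40 h.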
# [4] = qHTS RealTime-Glo MT Cell Viability Assay in HepG2 cells - 8 hour (AID 1224873); note: nearly all actives have a fitted effect of over 55% in size
# In short: as §1
# [5] = qHTS RealTime-Glo MT Cell Viability Assay in HEK293 cells - 40 hour (AID 1224874); details: RealTime-Glo luminescence; max response: stronger effect = lower value; note: nearly all actives have a fitted effect of over 50% in size; note: potency is the fitted concentration of half-maximal effect
# In short: (§4)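 600 cells/well were plated with the nonlytic NanoLuc/prosubstrate reagent, pre-incubated 5 h, then given 23 nL of compound in DMSO. Incubation at 37 C for 40 h, with luminescence from viable-cell-reduced substrate read repeatedly from 0 h.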
# [6] = A CellTox Green Cytotoxicity Assay to monitor cytotoxicity in HEK293 cells - 24 hour (AID 1224875); note: series mostly up to about 77 µM; nearly all actives have a fitted effect of over 45% in size
# In short: as §2
# [7] = A CellTox Green Cytotoxicity Assay to monitor cytotoxicity in HepG2 cells - 16 hour (AID 1224876); note: nearly all actives have a fitted effect of over 45% in size
# In short: (§5)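 HepG2 cells, 600/well, preincubated 5 h with CellTox Green dye, then exposed to Tox21 compounds in DMSO at 37 C for up to 40 h. Dead-cell DNA fluorescence read at the indicated time point.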
# [8] = qHTS RealTime-Glo MT Cell Viability Assay in HepG2 cells - 32 hour (AID 1224877); note: nearly all actives have a fitted effect of over 55% in size
# In short: (§6)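 Viability was tracked continuously by NanoLuc luminescence from prosubstrate reduced by living HepG2 cells, at successive time points over 40 h of compound exposure. Cells with reagent were preincubated 5 h at 37 °C before compound addition.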
# [9] = A CellTox Green Cytotoxicity Assay to monitor cytotoxicity in HepG2 cells - 24 hour (AID 1224878); note: nearly all actives have a fitted effect of over 45% in size
# In short: as §5
# [10] = A CellTox Green Cytotoxicity Assay to monitor cytotoxicity in HepG2 cells - 40 hour (AID 1224879); note: nearly all actives have a fitted effect of over 40% in size; note: potency is the fitted concentration of half-maximal effect
# In short: as §5
# [11] = qHTS RealTime-Glo MT Cell Viability Assay in HEK293 cells - 0 hour (AID 1224880)
# In short: as §4
# [12] = A CellTox Green Cytotoxicity Assay to monitor cytotoxicity in HEK293 cells - 32 hour (AID 1224881); note: nearly all actives have a fitted effect of over 40% in size; note: potency is the fitted concentration of half-maximal effect
# In short: as §2
# [13] = A CellTox Green Cytotoxicity Assay to monitor cytotoxicity in HepG2 cells - 0 hour (AID 1224882); note: nearly all actives have a fitted effect of over 35% in size
# In short: as §5
# [14] = A CellTox Green Cytotoxicity Assay to monitor cytotoxicity in HepG2 cells - 32 hour (AID 1224883); note: nearly all actives have a fitted effect of over 50% in size; note: potency is the fitted concentration of half-maximal effect
# In short: as §5
# [15] = A CellTox Green Cytotoxicity Assay to monitor cytotoxicity in HEK293 cells - 8 hour (AID 1224884); note: nearly all actives have a fitted effect of over 35% in size
# In short: as §2
# [16] = qHTS RealTime-Glo MT Cell Viability Assay in HEK293 cells - 24 hour (AID 1224886); note: nearly all actives have a fitted effect of over 50% in size; note: potency is the fitted concentration of half-maximal effect
# In short: as §3
# [17] = qHTS RealTime-Glo MT Cell Viability Assay in HEK293 cells - 8 hour (AID 1224887)
# In short: as §4
# [18] = A CellTox Green Cytotoxicity Assay to monitor cytotoxicity in HEK293 cells - 16 hour (AID 1224888); note: nearly all actives have a fitted effect of over 35% in size
# In short: as §2
# [19] = qHTS RealTime-Glo MT Cell Viability Assay in HepG2 cells - 0 hour (AID 1224889); note: nearly all actives have a fitted effect of over 50% in size
# In short: as §6
# [20] = qHTS RealTime-Glo MT Cell Viability Assay in HepG2 cells - 16 hour (AID 1224885); note: nearly all actives have a fitted effect of over 50% in size
# In short: as §6
smiles,measurement,setting,value
O=P(O)(O)CCCl,Potency,[1],inactive
same,Potency,[2],inactive
same,Potency,[3],inactive
same,Potency,[4],inactive
same,max response,[5],-0.529% (inactive) and 21.1% (inactive)
same,Potency,[6],inactive
same,Potency,[7],inactive
same,Potency,[8],inactive
same,Potency,[9],inactive
same,Potency,[10],inactive
same,Potency,[11],inactive
same,Potency,[12],inactive
same,Potency,[13],inactive
same,Potency,[14],inactive
same,Potency,[15],inactive
same,Potency,[16],inactive
same,Potency,[17],inactive
same,Potency,[18],inactive
same,Potency,[19],inactive
Cc1cc(C)cc(C)c1,Potency,[1],inactive
same,Potency,[2],inactive
same,Potency,[3],inactive
same,Potency,[4],inactive
same,max response,[5],1.65% (inactive) and -3.48% (inactive)
same,Potency,[6],inactive
same,Potency,[7],inactive
same,Potency,[8],inactive
same,Potency,[9],inactive
same,Potency,[10],inactive
same,Potency,[11],inactive
same,Potency,[12],inactive
same,Potency,[13],inactive
same,Potency,[14],inactive
same,Potency,[15],inactive
same,Potency,[16],inactive
same,Potency,[17],inactive
same,Potency,[18],inactive
same,Potency,[19],inactive
CCCCNC(=O)n1c(NC(=O)OC)nc2ccccc21,Potency,[1],inactive
same,Potency,[2],inactive
same,Potency,[3],inactive
same,Potency,[4],inactive
same,Potency,[5],6.88 µM (active)
same,Potency,[6],inactive
same,Potency,[7],inactive
same,Potency,[8],inactive
same,Potency,[9],inactive
same,Potency,[10],7.72 µM (active) and 11 µM (active)
same,Potency,[11],inactive
same,Potency,[12],inactive
same,Potency,[13],inactive
same,Potency,[14],12.2 µM (active) and inactive
same,Potency,[15],inactive
same,Potency,[20],inactive
same,Potency,[16],inactive
same,Potency,[17],inactive
same,Potency,[18],inactive
same,Potency,[19],inactive
Cc1ccccc1[N+](=O)[O-],Potency,[1],inactive
same,Potency,[2],inactive
same,Potency,[3],inactive
same,Potency,[4],inactive
same,max response,[5],1.02% (inactive) and 16.9% (inactive)
same,Potency,[6],inactive
same,Potency,[7],inactive
same,Potency,[8],inactive
same,Potency,[9],inactive
same,Potency,[10],inactive
same,Potency,[11],inactive
same,Potency,[12],inactive
same,Potency,[13],inactive
same,Potency,[14],inactive
same,Potency,[15],inactive
same,Potency,[20],inactive
same,Potency,[16],inactive
same,Potency,[17],inactive
same,Potency,[18],inactive
same,Potency,[19],inactive
CCC(C)c1cc([N+](=O)[O-])cc([N+](=O)[O-])c1O (centres undefined),Potency,[1],inactive
same,Potency,[2],inactive
same,Potency,[3],inactive
same,Potency,[4],inactive
same,max response,[5],5.87% (inactive)
same,Potency,[6],inactive
same,Potency,[7],inactive
same,Potency,[8],inactive
same,Potency,[9],inactive
same,Potency,[10],inactive
same,Potency,[11],inactive
same,Potency,[12],inactive
same,Potency,[13],inactive
same,Potency,[14],inactive
same,Potency,[15],inactive
same,Potency,[20],inactive
same,Potency,[16],inactive
same,Potency,[17],inactive
same,Potency,[18],inactive
same,Potency,[19],inactive
Cc1cc(Cl)ccc1OCCCC(=O)O,Potency,[1],inactive
same,Potency,[2],inactive
same,Potency,[3],inactive
same,Potency,[4],inactive
same,max response,[5],5.09% (inactive) and 8.04% (inactive)
same,Potency,[6],inactive
same,Potency,[7],inactive
same,Potency,[8],inactive
same,Potency,[9],inactive
same,Potency,[10],inactive
same,Potency,[11],inactive
same,Potency,[12],inactive
same,Potency,[13],inactive
same,Potency,[14],inactive
same,Potency,[15],inactive
same,Potency,[20],inactive
same,Potency,[16],inactive
same,Potency,[17],inactive
same,Potency,[18],inactive
same,Potency,[19],inactive
Nc1ccc(-c2ccccc2)cc1,Potency,[1],inactive
same,Potency,[2],inactive
same,Potency,[3],10 µM (active) and inactive
same,Potency,[4],inactive
same,Potency,[5],10 µM (active)
same,max response,[5],-19.4% (inactive)
same,Potency,[6],inactive
same,Potency,[7],inactive
same,Potency,[8],inactive
same,Potency,[9],inactive
same,Potency,[10],inactive
same,Potency,[11],inactive
same,Potency,[12],inactive
same,Potency,[13],inactive
same,Potency,[14],inactive
same,Potency,[15],inactive
same,Potency,[20],inactive
same,Potency,[16],7.11 µM (active) and inactive
same,Potency,[17],inactive
same,Potency,[18],inactive
same,Potency,[19],inactive
CC(C)=CC1C(C(=O)OCc2coc(Cc3ccccc3)c2)C1(C)C (centres undefined),Potency,[1],inactive
same,Potency,[2],inactive
same,Potency,[3],inactive
same,Potency,[4],inactive
same,max response,[5],-17.8% (inactive)
same,Potency,[6],inactive
same,Potency,[7],inactive
same,Potency,[8],inactive
same,Potency,[9],inactive
same,Potency,[10],inactive
same,Potency,[11],inactive
same,Potency,[12],inactive
same,Potency,[13],inactive
same,Potency,[14],inactive
same,Potency,[15],inactive
same,Potency,[16],inactive
same,Potency,[17],inactive
same,Potency,[18],inactive
same,Potency,[19],inactive
O=C(CCl)c1ccccc1,Potency,[1],inactive
same,Potency,[2],inactive and 54.9 µM (active)
same,Potency,[3],inactive and 49 µM (active)
same,Potency,[4],inactive
same,Potency,[5],43.6 µM (active)
same,max response,[5],-7.31% (inactive)
same,Potency,[6],inactive
same,Potency,[7],inactive
same,Potency,[8],inactive
same,Potency,[9],inactive
same,Potency,[10],inactive
same,Potency,[11],inactive
same,Potency,[12],inactive and 54.9 µM (active)
same,Potency,[13],inactive
same,Potency,[14],inactive
same,Potency,[15],inactive
same,Potency,[20],inactive
same,Potency,[16],inactive and 49 µM (active)
same,Potency,[17],inactive
same,Potency,[18],inactive
same,Potency,[19],inactive
CCCCCCOC(=O)c1ccccc1C(=O)OCCCCCC,Potency,[1],inactive
same,Potency,[2],inactive
same,Potency,[3],inactive
same,Potency,[4],inactive
same,max response,[5],-22.3% (inactive)
same,Potency,[6],inactive
same,Potency,[7],inactive
same,Potency,[8],inactive
same,Potency,[9],inactive
same,Potency,[10],inactive
same,Potency,[11],inactive
same,Potency,[12],inactive
same,Potency,[13],inactive
same,Potency,[14],inactive
same,Potency,[15],inactive
same,Potency,[20],inactive
same,Potency,[16],inactive
same,Potency,[17],inactive
same,Potency,[18],inactive
same,Potency,[19],inactive
C=CCN(CC=C)C(=O)C(Cl)Cl,Potency,[1],inactive
same,Potency,[2],inactive
same,Potency,[3],inactive
same,Potency,[4],inactive
same,max response,[5],8.06% (inactive) and -1.16% (inactive)
same,Potency,[6],inactive
same,Potency,[7],inactive
same,Potency,[8],inactive
same,Potency,[9],inactive
same,Potency,[10],inactive
same,Potency,[11],inactive
same,Potency,[12],inactive
same,Potency,[13],inactive
same,Potency,[14],inactive
same,Potency,[15],inactive
same,Potency,[20],inactive
same,Potency,[16],inactive
same,Potency,[17],inactive
same,Potency,[18],inactive
same,Potency,[19],inactive
